Source: PubChem (National Center for Advancing Translational Sciences (NCATS))
The list is not random: actives were taken first. Their share in the collection is about 2.4%.
L3MBTL1 block: qHTS Assay for the Inhibitors of L3MBTL1. Lethal(3)malignant brain tumor-like protein 1 (Homo sapiens), Q9Y468. AlphaScreen L3MBTL1–H3K9me1 peptide binding. Potency, µM (doses to about 57.1 µM), hits mostly inhibitors. actives 0.66% (n = 230,000). AID 485360, 2010; also: nearly all actives have a fitted effect of over 60% in size
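Read-out is AlphaScreen signal from streptavidin donor and nickel chelate acceptor beads (10 ug/mL final each) bridging L3MBTL1 (50 nM) and biotinylated K9-monomethylated H3(1-15) peptide (75 nM), after 30 min compound exposure at room temperature.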
Pol kappa inh: qHTS for Inhibitors of Polymerase Kappa. actives 0.53% (n = 400,000). purified Pol kappa, fluorescent DNA synthesis assay, 10 min. Potency, µM (doses to about 107 µM), most hits filed as inhibitors. DNA polymerase kappa (Homo sapiens), Q9UBT6. AID 588579, 2011
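Here, compound and 10 nM enzyme are combined for 15 min at room temperature; adding 50 nM substrate (final) starts DNA synthesis, tracked by fluorescence at 0 and 10 min against buffer-only wells.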
POLH inh: qHTS for Inhibitors of Polymerase Eta. DNA polymerase eta (Homo sapiens), Q9Y253. recombinant Pol eta, fluorescent DNA replication assay. Potency, µM (titrated, usually from 114 µM), hits mostly inhibitors. actives 1.2% (n = 390,000)
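Pol eta (10 nM) was preincubated with compounds for 15 min at room temperature, after which fluorescent replication substrate (50 nM final) was added to start the reaction. Fluorescence was read kinetically at 0 and 10 min.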
Pol iota inh: qHTS for Inhibitors of Polymerase Iota | DNA polymerase iota (Homo sapiens), Q9UNA4 | Pol iota fluorescent replication assay, 10 min | Potency, µM (series often up to 115 µM), most hits filed as inhibitors | actives 1% (n = 390,000)
Target sequence (Q9UNA4 whole entry, looked up): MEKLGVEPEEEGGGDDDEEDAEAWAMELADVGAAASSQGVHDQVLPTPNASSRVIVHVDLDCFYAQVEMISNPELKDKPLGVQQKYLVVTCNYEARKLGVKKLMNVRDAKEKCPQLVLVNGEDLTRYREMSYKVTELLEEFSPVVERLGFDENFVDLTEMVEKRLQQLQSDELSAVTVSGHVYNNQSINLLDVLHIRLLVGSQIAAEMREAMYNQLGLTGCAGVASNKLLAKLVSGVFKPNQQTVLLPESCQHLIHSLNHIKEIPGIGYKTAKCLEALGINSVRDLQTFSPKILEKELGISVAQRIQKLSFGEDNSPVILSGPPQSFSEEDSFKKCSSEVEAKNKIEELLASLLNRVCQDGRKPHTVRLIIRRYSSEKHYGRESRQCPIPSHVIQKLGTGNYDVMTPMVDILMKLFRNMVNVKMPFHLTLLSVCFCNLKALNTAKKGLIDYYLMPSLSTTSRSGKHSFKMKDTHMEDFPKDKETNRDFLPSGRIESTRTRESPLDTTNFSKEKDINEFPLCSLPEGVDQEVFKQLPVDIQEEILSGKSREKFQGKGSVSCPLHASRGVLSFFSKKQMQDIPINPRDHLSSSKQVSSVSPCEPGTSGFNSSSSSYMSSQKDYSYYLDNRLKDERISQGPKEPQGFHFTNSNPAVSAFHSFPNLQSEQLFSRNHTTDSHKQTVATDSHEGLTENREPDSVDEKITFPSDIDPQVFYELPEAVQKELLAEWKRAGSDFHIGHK
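Fluorescent replication assay read twice, at 0 min and 10 min after adding 50 nM (final) substrate. Enzyme (10 nM) and compounds were first incubated 15 min at room temperature; enzyme-free buffer wells were negative controls.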
Pol beta inh: qHTS Assay for Inhibitors of DNA Polymerase Beta; P06746; actives 1.3% (n = 340,000); AID 485314, 2010; Pol beta primer extension/strand displacement, fluorescence kinetic; Potency, µM (doses to about 114 µM), hits mostly inhibitors
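Preincubation: enzyme (10 nM) with compound, 15 min, RT. Reaction: substrate added to 50 nM final. Reads: 0 and 10 min. Analysis: normalized, Hill fit.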
Large screens that a line does not name were inactive. Calls follow the shape of the dose curve; as a rule, active = well fitted curve in the direction sought with a large enough effect; inconclusive = small, poorly fitted or top-dose-only effect, or another doubt; inactive = no such curve, though single readings can be large; an effect the other way counts as inactive or inconclusive.

Cc1ccc(-c2cc(C(=O)Nc3ccccc3C(N)=O)c3ccccc3n2)o1	POLH inh 50µM, Pol iota inh inconclusive (no result: L3MBTL1 block, Pol beta inh)
O=[N+]([O-])c1cccc(CNC2CCCCCC2)c1	Pol beta inh 28µM
CC(CCc1ccc(O)cc1)N1CCC(Oc2ccc(C(=O)N3CCCC3)cc2)CC1 (configuration not stated)	Pol beta inh inconclusive (no result: L3MBTL1 block)
CCCN1C(=O)/C(=C/c2ccc(C)o2)NC1=S	none (no result: L3MBTL1 block, Pol kappa inh, POLH inh, Pol iota inh)
O=C(O)Cn1cc(/C=C/[N+](=O)[O-])c2ccccc21	POLH inh 45µM, Pol iota inh 28µM
CC1CCCCN1C(=S)Nc1ccc(S(=O)(=O)N2CCCCC2)cc1 (configuration not stated)	none (no result: L3MBTL1 block, Pol kappa inh, Pol iota inh, Pol beta inh)
C#Cc1ccc([C@H]2C=C(C(=O)OCC=C)O[C@@H](OCc3ccc(CO)cc3)C2)cc1	Pol kappa inh inconclusive, POLH inh 28µM, Pol iota inh inconclusive (no result: L3MBTL1 block, Pol beta inh)
COc1ccc(-c2csc(N(CCCN(C)C)C(=O)c3ccccc3C)n2)cc1	L3MBTL1 block 35µM
CC=Cc1cc2c(c(=O)o1)C(=O)C(O)C(C)O2 (configuration not stated)	POLH inh inconclusive, Pol iota inh 50µM (no result: L3MBTL1 block, Pol beta inh)
CCCCC(=O)Nc1ccc(C(=O)NNC(=O)CCc2ccccc2)cc1	Pol beta inh inconclusive
CCCCCC(=O)NNC(=O)c1ccc(-c2ccccc2)cc1	Pol iota inh inconclusive, Pol beta inh 39.8µM
COC(=O)C(CCSC)NS(=O)(=O)c1ccccc1Br (configuration not stated)	none (no result: L3MBTL1 block, POLH inh, Pol beta inh)
O=C(CCCN1C(=O)/C(=C/c2ccc(F)cc2)SC1=S)NC1CCS(=O)(=O)C1 (configuration not stated)	Pol beta inh inconclusive (no result: L3MBTL1 block)
N#Cc1cccc(-c2ccc3ncnc(NCc4cccnc4)c3c2)c1	none (no result: L3MBTL1 block, POLH inh, Pol iota inh, Pol beta inh)
CCOc1cccc(NC(=O)C2CC(=O)N(C)C(=Nc3cccc(OC)c3)S2)c1 (configuration not stated)	Pol iota inh inconclusive (no result: L3MBTL1 block)
Cc1ccc(SCC(=O)Nc2ccc(-c3nnc(-c4ccco4)o3)cc2)cc1	Pol kappa inh inconclusive, POLH inh inconclusive, Pol beta inh 50µM
CCN(CC)CCn1c2ccccc2c2cnc(N)c(C#N)c21	Pol kappa inh inconclusive, POLH inh inconclusive, Pol iota inh inconclusive, Pol beta inh 14µM
Cc1ccc(C=C2C(=O)c3ccccc3C2=O)s1	POLH inh inconclusive, Pol iota inh 25µM (no result: L3MBTL1 block)
Cc1cccc(C(=O)NNC(=O)c2ccc(-c3ccccc3)cc2)c1	Pol kappa inh inconclusive, Pol beta inh inconclusive
CCOC(=O)N1CCc2cc(OC)c(OC)c3c2c1cc1cc(OC)c(OC)cc13	POLH inh inconclusive (no result: L3MBTL1 block, Pol beta inh)
O=C(/C=C/c1ccco1)Nc1ccc2nc3n(c(=O)c2c1)CCCC3	Pol iota inh 71µM (no result: L3MBTL1 block)
Cc1occc1C(=O)NCc1cccc(CNC(=O)c2ccoc2C)c1	Pol kappa inh 31.6µM, POLH inh 3.55µM, Pol iota inh 15.8µM, Pol beta inh 22.4µM
O=C(CSc1ncnc2nc[nH]c12)Nc1nnc(SCc2ccc(Cl)c(Cl)c2)s1	POLH inh inconclusive, Pol iota inh inconclusive, Pol beta inh 40µM
COc1ccc(-c2cc3ncnc(Cl)c3s2)cc1	POLH inh inconclusive, Pol iota inh inconclusive, Pol beta inh inconclusive (no result: L3MBTL1 block)
CCc1ccc(NS(=O)(=O)c2ccc3[nH]cc(C(=O)NCCCOC(C)C)c(=O)c3c2)cc1	Pol kappa inh inconclusive, POLH inh inconclusive, Pol iota inh inconclusive, Pol beta inh 39.8µM (no result: L3MBTL1 block)
CC(=O)N(C)C1=C(O)c2ccccc2C(=O)C1=O	Pol iota inh 28µM
Cc1cccc(C2C3=C(Nc4[nH]n(-c5ccccc5)c(=O)c42)c2ccccc2C3=O)c1 (configuration not stated)	Pol kappa inh inconclusive, POLH inh 13µM, Pol iota inh inconclusive, Pol beta inh inconclusive
COc1cccc(NC(=O)CN(C)C(=O)c2cccc(S(=O)(=O)N3CC4(C)CC3CC(C)(C)C4)c2)c1 (configuration not stated)	none (no result: Pol beta inh)
CCOC(=O)N1CCN(c2cc(NCCC(=O)O)c3c4c(onc24)-c2ccccc2C3=O)CC1	L3MBTL1 block 8.91µM, Pol kappa inh 17.8µM, POLH inh 3.16µM, Pol iota inh inconclusive, Pol beta inh 25.1µM
CCC1=NN(C(=O)c2cccc(Br)c2)C(O)(c2ccc(Br)cc2)C1 (configuration not stated)	L3MBTL1 block 28µM, POLH inh inconclusive
Cc1ccccc1C(=O)N1CCC(C(=O)N2CCN(c3ncccn3)CC2)CC1	none (no result: Pol beta inh)
O=C(CCCN1C(=O)/C(=C/c2cccs2)SC1=S)Nc1ccc(O)c(C(=O)O)c1	Pol beta inh inconclusive (no result: Pol kappa inh, POLH inh, Pol iota inh)
